Assay results reported in the supplement of paper PMC6555819.

Tested on: PPARa:RXRa (NR concentration 270 nM, RXRa partner concentration 90 nM)
Assay: PBM binding z-score (relative to random genomic background probes); higher = stronger binding; sequences stand for … in GC…GCGATTGACAGCGTAGAATGAAGG
Protocol: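 Protein-binding microarray (Agilent 4x180K custom design, double-stranded 60-nt probes: 5' GC cap, 34-nt variable region, 24-nt constant primer region; full probe sequence given). Purified or IVT nuclear receptor:RXRα heterodimers (3:1 NR:RXRα, mostly 270:90 nM) or homodimers were incubated for 1 h in PBS with 2% milk and no ligand, then detected with Alexa488 antibodies. Fluorescence from o1-orientation probes (~5 replicates averaged) was converted to z-scores against 500 random hg19 background probes. Variable regions are seed direct-repeat (DR0–DR5) sites, all their single-nucleotide variants and half-site ablations.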

With CGTCAAAGTTCAACTAAGGTTACGTAAAGCACGC as the sequence, how does the PBM binding z-score read?
Its PBM binding z-score is 5.63.

CCGACTGGGGCAAGGTCACCATAACGCACAGCCA was tested. Which PBM binding z-score did it give?
The PBM binding z-score was 4.2.

For TCTGCTAGGTCATCGATGGTCAGCTAATCTGCTA, which PBM binding z-score is on record?
The PBM binding z-score was 3.2.

How did the PBM binding z-score turn out when AACGAAAGGTCGAAGGTGAGTATACCCACCCGAA was run?
The PBM binding z-score was 4.89.

With TAGCCGAGGTCATTCAGGGGCCAGTATAGAAAGC as the sequence, how does the PBM binding z-score read?
The PBM binding z-score was 6.23.

For AAAACAGGGTCATCGTAGGCCAGAGTACGCACAG, which PBM binding z-score is on record?
The PBM binding z-score was 6.26.

Which PBM binding z-score does the source give for CGTACAAGGTCAAAGGTCAGTGAAGAGATGACGG here?
Its PBM binding z-score is 7.11.

CGTCCAAGGTCAATGCTAGATCAGTGAAAGCATT was tested. Which PBM binding z-score did it give?
The PBM binding z-score was 4.78.

With CAAACTAGGTCACGAGAGGTCAAAGTCGAATGAC as the sequence, how does the PBM binding z-score read?
The PBM binding z-score was 6.78.

Which PBM binding z-score does the source give for ATATGTAGGTTAGCTGGGGTCCTTCAGACTAGGC here?
Its PBM binding z-score is 2.78.

CTATGTGGGTTAAGGGGGTCATTCAGTTTGAAAG was tested. Which PBM binding z-score did it give?
Its PBM binding z-score is 6.22.

Which PBM binding z-score does the source give for CCTACTGGACCAAGGTCATTGATCAGTCAAAGCA here?
The PBM binding z-score was 3.97.

With CACACTAGGTCACAGAGGTCAAAGTCCGTGCGTA as the sequence, how does the PBM binding z-score read?
Its PBM binding z-score is 6.51.

For ATATGTAGGTTAGCTGGGGTCATTCACACTAGGC, which PBM binding z-score is on record?
Its PBM binding z-score is 5.22.

Which PBM binding z-score does the source give for CGAACAAGGTCATTGACAGGACAGTGAATAGTAA here?
Its PBM binding z-score is 5.93.

Which PBM binding z-score does the source give for TGTATGAGGTTAAAGATCAGGGAACGTGGCGTCG here?
Its PBM binding z-score is 4.16.

ATCAAAAGGTCGAGGTGAGTATAGAGAAAGGGAA was tested. Which PBM binding z-score did it give?
Its PBM binding z-score is 4.75.

With CCTTACGGGTCCCTCCAGGTTATAGCATCGGAGT as the sequence, how does the PBM binding z-score read?
The PBM binding z-score was -0.0853.

With CCTTACGGGTCACGAGGTTGTAGCACGACGAGCG as the sequence, how does the PBM binding z-score read?
The PBM binding z-score was 5.73.

Which PBM binding z-score does the source give for ATATGTAGGTTACCTGGGGTCATTCAGACTAGGC here?
Its PBM binding z-score is 5.73.

TGTCAATGTTCAAAGGTAACGTAAGTATCCACAC was tested. Which PBM binding z-score did it give?
The PBM binding z-score was 1.3.

With TCTCGGAGGACACAAAGGTCAGAGCTTTCCAGAG as the sequence, how does the PBM binding z-score read?
Its PBM binding z-score is 3.86.

With CCTACTGGGTCACGAAAGGTCATTGATTCAGTGA as the sequence, how does the PBM binding z-score read?
Its PBM binding z-score is 6.44.

GCTGCTAGGTCAACTGATGGTCAACTAAAGCTCG was tested. Which PBM binding z-score did it give?
Its PBM binding z-score is 3.72.

For CAAAATAGGTCACGAAAGGTCAAAGTCGAATGAC, which PBM binding z-score is on record?
Its PBM binding z-score is 6.79.

CCGAGTTGGTCAAGGTCACACACGCTATAGGTAC was tested. Which PBM binding z-score did it give?
The PBM binding z-score was 4.35.

TAGCCTAGGGCATTCAGGGGCCAGTATAGAAAGC was tested. Which PBM binding z-score did it give?
The PBM binding z-score was 0.0278.

With GTTACAGGGTCAAGGCCAGAGTACGCGTATTGAT as the sequence, how does the PBM binding z-score read?
Its PBM binding z-score is 5.59.

How did the PBM binding z-score turn out when GCTGCTAGGTCAACTGATGGCCAGCTAAAGCTCG was run?
Its PBM binding z-score is 3.6.

Which PBM binding z-score does the source give for CGAACTAGGTCTAAGGACAGTGAAAGGCGACGTA here?
Its PBM binding z-score is 0.792.

How did the PBM binding z-score turn out when CCTACTGGGCCAAAAAGTTCATTGATGCCGATAA was run?
The PBM binding z-score was 1.72.

GCTAGTTGGTCAGTAAAAGGTGACACACCGGTCG was tested. Which PBM binding z-score did it give?
Its PBM binding z-score is 1.54.

Which PBM binding z-score does the source give for TAGCCTAGTTCATGCGGGCCAGTATAGTGTCGGC here?
Its PBM binding z-score is 0.278.

How did the PBM binding z-score turn out when CGAACTAGGTCATCCAGGACCGTGAATACATTGA was run?
Its PBM binding z-score is 4.4.

TAGCCTAGGTCATGGGCCAGTGTACCACGCGAAC was tested. Which PBM binding z-score did it give?
The PBM binding z-score was 4.38.

Which PBM binding z-score does the source give for ATCGAAAGGTCGTGAGGTAAGTATACAGAAAGGC here?
The PBM binding z-score was 5.23.

How did the PBM binding z-score turn out when ATATGTAGGTTAACTGGGGTCATTCAGACTAGGC was run?
Its PBM binding z-score is 5.96.

For CGAACGAGGTCATTGACAGGACAGTGAATAGTAA, which PBM binding z-score is on record?
Its PBM binding z-score is 6.13.

Which PBM binding z-score does the source give for CGAACTAGGTCATTGACAGGACAATGAATAGTAA here?
The PBM binding z-score was 5.06.

How did the PBM binding z-score turn out when CGAACGAGGTCATCCAGGACAGTGAATACATTGA was run?
The PBM binding z-score was 6.37.
